Measured values taken from PubChem BioAssay (NCI).
This is part of a sample that, as a whole, favours compounds with a hit. Of some 83,000 tested, about 20% had one in any assay.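 Single-concentration screen, 48 h exposure, 96-well plates. Endpoint: percent growth. Below 10 = active.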 Unmarked numbers belong to inactive results. Activity calls are given as the source filed them.

Assays:
Experiment in all cases: NCI-60 one-dose screen, 48 h (100 = growth as untreated, 0 = no growth, -100 = all killed)
DU-145 prostate = conditions: 10 µM unless noted
K-562 leukemia = conditions: 10 µM unless noted
MALME-3M melanoma = conditions: 10 µM unless noted
MDA-MB-231 breast = conditions: 10 µM unless noted
RXF 393 renal = conditions: 10 µM unless noted
SF-268 CNS = conditions: 10 µM unless noted
SF-295 CNS = conditions: 10 µM unless noted
SF-539 CNS = conditions: 10 µM unless noted
UACC-257 melanoma = conditions: 10 µM
M14 melanoma = conditions: 10 µM unless noted
HCT-15 colon = conditions: 10 µM unless noted
HT29 colon = conditions: 10 µM unless noted
SNB-19 CNS = conditions: 10 µM unless noted
U251 CNS = conditions: 10 µM unless noted
PC-3 prostate = conditions: 10 µM unless noted
SK-MEL-5 melanoma = conditions: 10 µM unless noted
UACC-62 melanoma = conditions: 10 µM unless noted
LOX IMVI melanoma = conditions: 10 µM unless noted
SK-MEL-28 melanoma = conditions: 10 µM unless noted

SMILES	growth (DU-145 prostate)	growth (K-562 leukemia)	growth (MALME-3M melanoma)	growth (MDA-MB-231 breast)	growth (RXF 393 renal)	growth (SF-268 CNS) [%]	growth (SF-295 CNS)	growth (SF-539 CNS)	growth (UACC-257 melanoma)	growth (M14 melanoma)	growth (HCT-15 colon)	growth (HT29 colon)	growth (SNB-19 CNS) [%]	growth (U251 CNS)	growth (PC-3 prostate)	growth (SK-MEL-5 melanoma)	growth (UACC-62 melanoma)	growth (LOX IMVI melanoma)	growth (SK-MEL-28 melanoma)
CCCCOc1ccc(S(=O)(=O)N2CCN(c3nccc(N4CCOCC4)n3)CC2)cc1	20.3%	50.8%	97.6%	21.5%	52.3%	13.3	-40.2% (active)	65.3%	12%	18.6%	7.04% (active)	13.5%	71.4	27.2%	41.3%	46.8%	-7.93% (active)	-67.9% (active)	21.1%
O=C(Nc1cc(F)cc2cccnc12)c1cnc(N2CCOCC2)cn1	68.5%	22.7%	53.6%	54.7%	59.8%	94.3	97.4%	87.6%	30.6%	70.6%	32.4%	30.1%	88.6	94.6%	62.9%	83.5%	84.9%	19.4%	77.4%
O=C1[C@H]2Cc3c([nH]c4ccccc34)[C@H](c3ccc(Cl)cc3)N2C(=O)CN1C1CCN(Cc2c(Cl)cccc2Cl)CC1	76.9%	6.9% (active)	79.6%	72.5%	53.9%	64.2	86.8%	75.2%	101%	71.5%	39.5%	18.2%	80.6	69.5%	49.3%	66.3%	88.8%	15.3%	98.8%
O=C(Nc1cc(Cl)cc(Cl)c1)Nc1nc2ccc([N+](=O)[O-])cc2s1	16.9%	3.25% (active)	-8.59% (active)	-0.651% (active)	-25% (active)	15.4	-57.2% (active)	3.86% (active)	-14.5% (active)	-9.81% (active)	2.76% (active)	5.08% (active)	21.3	6.61% (active)	7.99% (active)	-76.5% (active)	-34.1% (active)	–	-2.55% (active)
COc1ccc(-c2nnc(SCc3ccc(O)c4ncccc34)o2)cc1	32.7%	16.3%	50%	52.1%	60.2%	30.9	15.6%	27.2%	28.3%	31.4%	10.1%	89.1%	22.3	20%	26.2%	9.31% (active)	–	19.7%	41.7%
Cc1cc(NS(=O)(=O)c2ccc(-c3cnc(C4CC4)o3)cc2)ccc1I	26%	11.6%	48.8%	40.9%	10.8%	65.1	-2.36% (active)	11.5%	66.8%	24.6%	30.5%	14.2%	40.1	30.1%	22.7%	31.5%	30.3%	–	62%
O=C(CCCCCCN1CC(=O)N2[C@@H](c3ccccc3)c3[nH]c4ccccc4c3C[C@H]2C1=O)NO	58.3%	26.3%	21.8%	70.1%	76.6%	82.1	57.4%	62.5%	45.7%	49.9%	91.4%	41.9%	67.1	51.7%	59.6%	41.7%	18.8%	30.8%	47%
CCCC(=O)NC(c1cccnc1)c1cc(C(C)=O)c2cccnc2c1O (configuration not stated)	39.9%	32.2%	38.8%	36.9%	31.7%	27.2	13.9%	25.1%	42.4%	12.7%	19.6%	26.9%	29.5	23.3%	–	0.739% (active)	1.58% (active)	27%	34.1%
NC(=S)N/N=C(/C=C/c1cn(-c2ccccc2)nc1-c1ccc(Cl)cc1)c1cc2ccccc2oc1=O	57.7%	20.8%	71.2%	48.9%	106%	52.9	25.2%	51.1%	76.3%	54.1%	19.9%	36.1%	47.6	35.4%	28%	30.4%	49.6%	36%	73%
C[C@H]1[C@H](C)CC[C@]2(COC(=O)c3cccnc3)CC[C@]3(C)C(=CC[C@@H]4[C@@]5(C)CCCNC(C)(C)[C@@H]5CC[C@]43C)[C@H]12	84.4%	14.3%	59.9%	79.3%	81.9%	76.3	73.3%	78.8%	65.7%	79.1%	39.5%	45.5%	88.6	64.4%	35.8%	56.4%	53.4%	–	75%
COc1cc(/C=C2\SC(=O)NC2=O)ccc1OCC(=O)Nc1ccc(C(=O)/C=C/c2cc3ccccc3nc2Cl)cc1	96.9%	49.4%	89%	88.6%	77.1%	85.8	87%	83.2%	86.3%	85.6%	89.7%	69.9%	85.6	90.3%	82.1%	32.7%	84.3%	81.6%	105%
COc1ccc(N2CCN(C(=O)CSc3ccc(-c4nc5cc(C)c(C)cc5[nH]4)cn3)CC2)cc1	93.1%	35.3%	69.9%	85.6%	93.6%	99.3	50.2%	84%	52.1%	53.9%	52.8%	85.7%	87.5	95.9%	56.4%	3.13% (active)	45.3%	56.8%	74.4%
N/C(=N\c1nc2ccc([N+](=O)[O-])cc2s1)C(Cl)(Cl)Cl	1.66% (active)	81.2%	77.4%	63.1%	44.3%	71.3	19.6%	63.5%	85.1%	85.5%	70.8%	30.7%	61.2	43.9%	49.1%	83.8%	54.7%	76%	72.2%
CN(c1ccc(F)cc1)S(=O)(=O)c1ccc(-c2cnc(C3CC3)o2)cc1	23.5%	10.3%	65.3%	28.4%	-8.88% (active)	64.2	-12.9% (active)	4.96% (active)	70.9%	14.6%	17.9%	13.9%	36.9	23.3%	17.8%	26.8%	30.5%	–	56.7%
C/C(=C(/C)C1CC1CCN(C(=O)c1ccccn1)S(=O)(=O)c1ccc(C)cc1)C1CCCCC1 (configuration not stated)	98.9%	96.8%	104%	91.5%	115%	97.5	90.4%	99.4%	96.7%	101%	91.8%	98.3%	98.4	103%	93.4%	78.6%	63.6%	97.8%	97.3%
C/C=C/C=C1\C[C@H]2CO[C@H](O2)C1=O	106%	56.8%	102%	105%	104%	105	106%	102%	90.8%	85.4%	80.8%	108%	95.6	97.4%	96.5%	98.5%	–	49.3%	104%
